{"source": "PubChem BioAssay (NCATS)", "note": "Results filed as inconclusive are left out. Where a call stands in place of a potency, no number is given. Calls of active or inactive are those of the source. Calls come from the whole dose curve; as a rule, active = well fitted curve in the direction sought with a large enough effect; inconclusive = small, poorly fitted or top-dose-only effect, or another doubt; inactive = no such curve, though single readings can be large; an effect the other way counts as inactive or inconclusive. Bridge positions count the residues as written; N and C are the ends. Square brackets hold non-standard residues; d marks the D form. Side chains are listed from the residue outwards. Peptide text beside a SMILES is read from it. * marks the point of attachment. Phg(4-OMe) = COc1ccc([C@H](N)C(=O)O)cc1; d(aIle) = CC[C@H](C)[C@@H](N)C(=O)O; d(aThr) = C[C@@H](O)[C@@H](N)C(=O)O; NMeF = CN[C@@H](Cc1ccccc1)C(=O)O; Isobutyryl = CC(C)C(=O)*"}
{"assay": "Cytotoxicity qHTS for assessment of Hepg2 cells membrane integrity screened against the NCATS CANVASS Library (AID 1347387)", "conditions": "HepG2 LDH release (CytoTox-ONE) fluorescence, 5 h; series mostly up to 46.1 µM", "procedure,_shortened": "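Membrane damage in HepG2 monolayers was estimated from released LDH, measured with CytoTox-ONE (ex 560/em 590 nm), after 5 hr treatment across 0.59 nM - 46 uM final.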"}
{"smiles": "Cc1occ2c1C(=O)c1c(cc(O)c(O)c1O)C2=O", "outcome": "inactive"}
{"smiles": "O=C1CC2OCC=C3CN4C5CC3C2[C@@H]2N1c1ccccc1[C@]52C[C@@H]4C1=C[C@H]2C3CC4N(CC[C@@]45c4ccccc4N(C1=O)[C@@H]25)C/C3=C/CO", "note": "(stereo not given in full)", "outcome": "inactive"}
{"smiles": "CCC(=O)CCCCC[C@@H]1NC(=O)[C@H]2CCCCN2C(=O)[C@H](C(C)C)NC(=O)[C@H](Cc2cn(OC)c3ccccc23)NC1=O", "outcome": "inactive"}
{"smiles": "C/C(=C\\[C@H](C)C(=O)CCCC1CC(=O)NC(=O)C1)[C@@H]1OC(=O)/C=C/CC/C=C/[C@H](O)[C@@H](O)[C@@H]1C", "outcome": "inactive"}
{"smiles": "C/C=C(/C)c1c(Cl)c(O)c(C)c2c1Oc1c(Cl)c(O)c(Cl)c(C)c1C(=O)O2", "outcome": "inactive"}
{"smiles": "C=CC(CCCCC)C1C(=O)NC(=O)C1C(=O)C1C(/C=C/C)C=CC2CC(C(=O)O)CC(C)C21", "note": "(stereo not given)", "outcome": "inactive"}
{"smiles": "O=c1cc(-c2ccc(O)c(O)c2)oc2cc(O[C@@H]3O[C@H](CO)[C@@H](O)[C@H](O)[C@H]3O)cc(O)c12", "outcome": "inactive"}
{"smiles": "CC[C@H](C)[C@H]1NC(=O)[C@@H](NC(=O)C(C)C)[C@@H](C)OC(=O)[C@H](COC(=O)CNC(C)=O)NC(=O)[C@@H]([C@@H](C)O)NC(=O)[C@H](Cc2ccccc2)N(C)C(=O)[C@H](c2ccc(OC)cc2)NC1=O", "note": "(Isobutyryl-T[d(aIle)][Phg(4-OMe)][NMeF][d(aThr)]S([Gly-Ac]); ester 1-C)", "outcome": "inactive"}
{"smiles": "C[n+]1cc2cc(C(N)=O)[nH]c3c(=N)c(Cl)c(N)c1c23", "outcome": "inactive"}
{"smiles": "CC(=O)Oc1cc2c(c(OC(C)=O)c1C1CCc3cc(Cl)c(Cl)n31)C(=O)n1c-2cc(Cl)c1Cl", "note": "(stereo not given)", "outcome": "inactive"}
{"smiles": "COc1ccc2[nH]c3c(c2c1)CCN1C[C@H]2C[C@@H](OC(=O)c4cc(OC)c(OC)c(OC)c4)[C@H](OC)[C@@H](OC)[C@H]2C[C@H]31", "outcome": "inactive"}
{"smiles": "O[C@H]1c2ccccc2-c2c3c(cc4c2[C@@H]1NCC4)OCO3", "outcome": "inactive"}
{"smiles": "C[C@]12CC[C@]3(C1)[C@H](CC2=O)C[C@@H](OC(=O)c1ccccc1)[C@H]1[C@](C)(C(=O)O)CCC[C@@]13C", "outcome": "inactive"}
{"smiles": "C[C@H]1C=C[C@H]2CCCC[C@@H]2[C@H]1C(=O)[C@H]1CC2=C(C(=O)O)CCN2C1=O", "outcome": "inactive"}
{"smiles": "C/C(=C\\[C@H](C)C(=O)/C=C/CC1CC(=O)NC(=O)C1)[C@@H]1OC(=O)/C=C/CC/C=C/C[C@@H](O)[C@@H]1C", "outcome": "inactive"}
{"smiles": "CC(C)[C@]12CC[C@@]3(C)[C@H](C)CC[C@H](O)[C@@]3(CC1)c1cc3c(cc12)[nH]c1ccccc13", "outcome": "inactive"}
{"smiles": "C/C=C1/CN2C3CC1C1C=CC(=O)N4c5ccccc5[C@@]3(C[C@@H]2C2=C[C@H]3C5CC6N(CC[C@@]67c6ccccc6N(C2=O)[C@@H]37)C/C5=C/C)[C@H]14", "note": "(stereo not given in full)", "outcome": "inactive"}
{"smiles": "Oc1ccc(C2Oc3cc(O)c4c(c3[C@@H]2c2cc(O)cc(O)c2)[C@H]2C(c3ccc(O)cc3)c3c(O)cc5c(c3[C@H]2C4c2ccc(O)cc2)[C@H](c2cc(O)cc(O)c2)C(c2ccc(O)cc2)O5)cc1", "note": "(stereo not given in full)", "outcome": "inactive"}
{"smiles": "COc1cc(O)c(C(=O)[C@@H]2[C@H](CC=C(C)C)C(C)=CC[C@H]2c2ccccc2)c(O)c1", "outcome": "inactive"}
{"smiles": "C=C(C)CC[C@H](Cc1c(O)cc(O)c2c1O[C@H](c1ccc(O)cc1)CC2=O)C(=C)C", "outcome": "inactive"}
{"smiles": "C=CC(CCCCC)C1C(=O)NC(=O)C1C(=O)C1C2C(C)CC(C(=O)O)CC2CC1(O)C(=O)/C=C/C", "note": "(stereo not given)", "outcome": "inactive"}
{"smiles": "C[C@]12CCC[C@](C)(C(=O)O)[C@@H]1CC[C@@]1(C)c3cocc3CC[C@H]21", "outcome": "inactive"}
{"smiles": "COc1c(O)cc2c(c1O)C(=O)c1c(coc1C)C2=O", "outcome": "inactive"}
{"smiles": "CC(C)C[C@@H]1c2c(O)c(C=O)c(O)c(C=O)c2O[C@]2(C)C=C[C@@H](C(C)C)C[C@H]12", "outcome": "inactive"}
{"smiles": "COc1cc2c(c(O)c1O)C(=O)c1c(coc1C)C2=O", "outcome": "inactive"}
{"smiles": "C/C=C/C1C=CC2CC(C)CC(C)C2C1C(=O)CC(=O)NC(CO)C/C=C/CCCCC", "note": "(stereo not given)", "outcome": "inactive"}
{"assay": "qHTS for Activators of p53 Stress Response Pathway screened against the NCATS CANVASS Library (AID 1347388); note: potency is the fitted concentration of half-maximal effect", "conditions": "p53RE-bla HCT-116, beta-lactamase reporter, 16 h; series mostly up to 46.1 µM", "procedure,_shortened": "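p53RE-bla HCT-116 cells (4000/well) were pre-incubated for 5 h, then treated with compound (11 points) for 16 h at 37C. After 2 h with CCF4, the 460/530 nm ratio gave reporter activation; CellTiter-Glo measured viability.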"}
{"smiles": "Cc1occ2c1C(=O)c1c(cc(O)c(O)c1O)C2=O", "Potency": "11.7 µM (active)"}
{"smiles": "C=C[C@@]1(C)CC[C@@H]([C@H](C)C(=O)/C=C/C(C)(C)O)O1", "Potency": "inactive"}
{"smiles": "O=c1cc(-c2ccc(O)c(O)c2)oc2cc(O[C@@H]3O[C@H](CO)[C@@H](O)[C@H](O)[C@H]3O)cc(O)c12", "Potency": "inactive"}
{"smiles": "O[C@H]1c2ccccc2-c2c3c(cc4c2[C@@H]1NCC4)OCO3", "Potency": "13.2 µM (active)"}
{"smiles": "CC(C)=CC[C@H]1C[C@@]2(CC=C(C)C)C(=O)[C@](CC=C(C)C)(C(=O)C(C(=O)c3ccccc3)=C2O)C1(C)C", "Potency": "inactive"}
{"smiles": "C[C@]12CC[C@]3(C1)[C@H](CC2=O)C[C@@H](OC(=O)c1ccccc1)[C@H]1[C@](C)(C(=O)O)CCC[C@@]13C", "Potency": "inactive"}
{"smiles": "CC(=O)O[C@H]1c2ccccc2-c2c3c(cc4c2[C@@H]1N(C(C)=O)CC4)OCO3", "Potency": "inactive"}
{"smiles": "C=C[C@](Cl)(CBr)CCC=C(C)C", "Potency": "inactive"}
{"smiles": "C=C1CC[C@@H](Br)C(C)(C)[C@]12CC=C(C)C(=O)C2", "Potency": "inactive"}
{"smiles": "CC(C)[C@]12CC[C@@]3(C)[C@H](C)CC[C@H](O)[C@@]3(CC1)c1cc3c(cc12)[nH]c1ccccc13", "Potency": "inactive"}
{"smiles": "CC(C)=CCC[C@]12c3cc4c(cc3CC[C@@]1(C)[C@H](C)CC[C@@H]2O)[nH]c1ccccc14", "Potency": "inactive"}
{"smiles": "C=C(C)CC[C@H](Cc1c(O)cc(O)c2c1O[C@H](c1ccc(O)cc1)CC2=O)C(=C)C", "Potency": "inactive"}
{"smiles": "COc1cc(/C=C/C(=O)OC[C@@H](Cc2ccc(O)c(OC)c2)[C@@H](COC(=O)/C=C/c2ccc(O)c(OC)c2)Cc2ccc(O)c(OC)c2)ccc1O", "Potency": "inactive"}
{"smiles": "C/C=C/C1C=CC2CC(C)CC(C)C2C1C(=O)CC(=O)NC(CO)C/C=C/CCCCC", "note": "(stereo not given)", "Potency": "inactive"}
